Test results as given in PubChem BioAssay AID1014 (NMMLSC, 2008).
Calls of active or inactive are those of the source. Rule as the data show it: active = inhibition of mean fluorescence above about 33%; inactive = the rest.

Assay: blockers of bacterial quorum-sensing reporter fluorescence – flow cytometry, SAR analogs, SAR follow-up (AID 1014);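 also: Staphylococcus aureus RN6390 with RNAIII-GFP reporter stimulated by AIP; bacteria incubated with compound for 3 hours at 37 °C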
Details: at 20 µM, stronger effect = higher value; inhibition of percent positive cells: measured here: percent reporter-positive cells

SMILES	inhibition of mean fluorescence	inhibition of percent positive cells
Cc1nnc(N2CCC(C(=O)Nc3ccc4c(c3)OCCO4)CC2)c2nn(-c3ccccc3)c(C)c12	-7.3% (inactive)	0%
O=C(O)c1ccccc1Nc1nc(N2CCCC2)nc(N2CCCC2)n1	10.8% (inactive)	-0.3%
COc1ccccc1N1CCN(C(CNC(=O)c2cccc(Cl)c2)c2cccnc2)CC1 (stereo not drawn)	72.3% (active)	15.4%
CCOC(=O)c1c(COc2ccccc2)oc2ccc(O)cc12	-1.1% (inactive)	-0.9%
O=C(O)c1ccccc1Nc1c([N+](=O)[O-])c(=O)oc2ccccc12	-23.2% (inactive)	-1.7%
COc1ccc(NC(=O)C(c2cc3c(cc2[N+](=O)[O-])OCO3)N2CCCCC2)cc1 (stereo not drawn)	-14.1% (inactive)	-1.6%
COc1ccc(CC(=O)Nc2oc(-c3ccccc3)c(-c3ccccc3)c2C#N)cc1OC	20% (inactive)	-0.5%
CC1CCCN(C(C(=O)Nc2ccc(C(C)C)cc2)c2cc3c(cc2[N+](=O)[O-])OCO3)C1 (stereo not drawn)	14.1% (inactive)	-0.2%
CC(=O)Nc1ccc(Nc2nc3c(S(=O)(=O)c4ccccc4)nnn3c3ccccc23)cc1	-8% (inactive)	3.3%
CCOC(=O)c1cnc2c(OC)cccc2c1Nc1ccccc1C(=O)O	-42.9% (inactive)	-1.1%
CCOC(=O)c1c(-c2ccc(OC)cc2)oc2ccc(O)cc12	-20.8% (inactive)	0.1%
Cc1nnc(N2CCCC(C(=O)Nc3ccc4c(c3)OCO4)C2)c2nn(-c3ccccc3)c(C)c12 (stereo not drawn)	-10.1% (inactive)	0%
Cc1ccc(S(=O)(=O)c2nnn3c2nc(Nc2ccc(C(C)C)cc2)c2ccccc23)cc1	12.6% (inactive)	-1.7%
CC1CN(CCC(=O)Nc2ccc3c(c2)OCO3)CC(C)O1 (stereo not drawn)	14% (inactive)	-1.3%
CCc1ccc(Nc2nc3c(S(=O)(=O)c4ccc(C(C)C)cc4)nnn3c3ccccc23)cc1	6.9% (inactive)	-1.1%
Cc1ccc(Nc2c(F)c(F)c(F)c(F)c2C(=O)O)c(C)c1	4.2% (inactive)	-2.3%
CC1CC(C)CN(C(C(=O)Nc2ccc(C(C)C)cc2)c2ccc3c(c2)OCO3)C1 (stereo not drawn)	19.3% (inactive)	-1.5%
O=C(O)c1sc2ccccc2c1Nc1ccccc1	-2.8% (inactive)	0.6%
CN(C)c1ccc(Nc2c(C(=O)O)cc([N+](=O)[O-])cc2[N+](=O)[O-])cc1	10.4% (inactive)	5.2%
O=C(NCC(c1cccnc1)N1CCN(c2ccccc2F)CC1)C1CCCCC1 (stereo not drawn)	-12.9% (inactive)	-0.1%
CC(C)(C)c1ccc(S(=O)(=O)c2nnn3c2nc(Nc2ccccc2)c2ccccc23)cc1	-15.5% (inactive)	-0.9%
COc1ccc(N2CCN(C(CNC(=O)c3ccccc3F)c3cccnc3)CC2)cc1 (stereo not drawn)	-65.6% (inactive)	-1.1%
CC(C)c1ccc(NC(=O)C(c2ccc3c(c2)OCO3)N2CCC3(CC2)OCCO3)cc1 (stereo not drawn)	15.2% (inactive)	-0.8%
COc1ccc(Nc2nc3c(S(=O)(=O)c4ccc(C(C)C)cc4)nnn3c3ccccc23)cc1	-10.2% (inactive)	0.3%
O=C(Nc1ccc2c(c1)OCO2)C(c1ccc(Cl)cc1)N1CCC2(CC1)OCCO2 (stereo not drawn)	-0.5% (inactive)	-0.8%

SMILES	inhibition of mean fluorescence	inhibition of percent positive cells
COc1c(F)c(F)c(C(=O)O)c(Nc2ccccc2)c1F	-23.9% (inactive)	-2.3%
Cc1ccc(Nc2c(F)c(F)c(F)c(F)c2C(=O)O)cc1	9.9% (inactive)	-0.2%
Cc1ccc(Nc2nc3c(S(=O)(=O)c4ccc(C)cc4)nnn3c3ccccc23)cc1	-16% (inactive)	0.9%
CCc1c(C(=O)c2ccccc2)oc2c(C)c3oc(=O)cc(C)c3cc12	-0.6% (inactive)	-1.3%
CC(=O)c1c(C)oc2ccc(O)cc12	-5.9% (inactive)	-1.1%
Cc1ccccc1Nc1c(F)c(F)c(F)c(F)c1C(=O)O	-18.8% (inactive)	-1.9%
COc1c(F)c(F)c(C(=O)O)c(Nc2ccc(C)cc2C)c1F	67.8% (active)	13.3%
COc1cccc(-n2cc(C(=O)N=C3NC(=O)CS3)c3ccccc3c2=O)c1	-5.7% (inactive)	0%
O=C(NCCN1CCN(c2ccccc2F)CC1)c1ccc2c(Cl)c3c(nc2c1)CCCC3	4.8% (inactive)	-0.2%
O=C(NC1CCCCC1)C(c1cc2c(cc1[N+](=O)[O-])OCO2)N1CCN(c2ccccc2)CC1 (stereo not drawn)	-34.9% (inactive)	0.3%
O=C(NCC(c1cccnc1)N1CCN(c2ccccc2F)CC1)C1CC1 (stereo not drawn)	-8.8% (inactive)	-0.7%
O=CN1CCN(C(C(=O)NC2CCCC2)c2cc3c(cc2[N+](=O)[O-])OCO3)CC1 (stereo not drawn)	-8.7% (inactive)	-0.6%
CC(C)c1ccc(NC(=O)C(c2ccc3c(c2)OCO3)N2CCN(C(=O)c3ccco3)CC2)cc1 (stereo not drawn)	-33.9% (inactive)	-1.4%
Cc1ccc(S(=O)(=O)c2nnn3c2nc(Nc2ccc(Oc4ccccc4)cc2)c2cc(Cl)ccc23)cc1	-19.1% (inactive)	-0.5%
NC1=NC(=O)CC(C(=O)Nc2ccccc2)S1 (stereo not drawn)	-19.2% (inactive)	-0.6%
COc1ccc(S(=O)(=O)c2n[nH]n3c2nc(=O)c2ccccc23)cc1	34.1% (active)	-1.8%
Cc1ccc(C)c(Nc2c(F)c(F)c(F)c(F)c2C(=O)O)c1	2.3% (inactive)	-1.9%
COc1ccc(C(=O)NCC(c2cccnc2)N2CCN(c3ccc(F)cc3)CC2)cc1OC (stereo not drawn)	3.4% (inactive)	0%
Cc1cc(C)cc(Nc2nc3c(S(=O)(=O)c4ccccc4)nnn3c3ccccc23)c1	0.4% (inactive)	0.1%
Cc1ccccc1C(=O)N1CCC(C(=O)Nc2ccc3c(c2)OCO3)CC1	-8.8% (inactive)	-0.4%
COc1ccc(CC(=O)Nc2oc(-c3ccccc3)c(-c3ccccc3)c2C#N)cc1	42.6% (active)	1.3%
Cc1cccc(OCC(=O)Nc2sc3c(c2C#N)CCCC3)c1C	28.1% (inactive)	1.4%
CCOC(=O)c1oc2cccc(O)c2c1C	0.4% (inactive)	-0.8%
COc1ccc(Nc2nc3c(S(=O)(=O)c4ccc(F)cc4)nnn3c3ccccc23)cc1	-28.2% (inactive)	-1.1%
